A word on the AC50: it is the concentration at which the activity in the assay is half-maximal.

The source made the active and inactive calls. Rule for the calls: active = hit-call score of the fitted dose curve at least 0.9, where 1 is the maximum; inactive = score below 0.9.

Read-out in this assay: Tissue plasminogen activator (tPA), PLAT (gene 5327)
The assay can be described thus: BSK_BE3C_tPA: BioMAP Diversity Plus: BE3C Assay for Tissue plasminogen activator (tPA) Biomarker Activity (AID 2283041). As to conditions: primary human bronchial epithelial cells; actives raise or lower the signal. How it is done:
BSK_BE3C is a cell-based, multiplexed-readout assay that uses bronchial epithelial cell, a human lung primary cell, with measurements taken at 24 hours after chemical dosing in a 96-well plate.BSK_BE3C_tPA is an assay component measured in the BSK_BE3C assay. It measures tPA antibody related to regulation of gene expression using ELISA technology.Data from the assay component BSK_BE3C_tPA was analyzed into 1 assay endpoint. This assay endpoint, BSK_BE3C_tPA, was analyzed with bidirectional fitting relative to DMSO as the negative control and baseline of activity. Using a type of binding reporter, gain or loss-of-signal activity can be used to understand changes in the signaling as they relate to the gene PLAT. Furthermore, this assay endpoint can be referred to as a primary readout, because this assay has produced multiple assay endpoints where this one serves a signaling function. To generalize the intended target to other relatable targets, this assay endpoint is annotated to the protease intended target family, where the subfamily is serine protease.
The levels of cell surface (or secreted, indicated by the prefix "s") biomarker endpoints were measured by ELISA. Overt cytotoxicity to cells in confluent adherent cultures (all systems other than the BT system) was assessed by measuring total protein levels using sulforhodamine B (SRB) staining in parallel cultures at the time of biomarker measurements, indicated as SRB endpoints. For proliferation assays for adherent cell types, individual cell types are cultured at sub-confluence and relative cell numbers quantified by SRB staining at time points optimized for each system (48 h: 3C and CASM3C systems; 72 h: BT and HDF3CGF systems; 96 h: SAg system). SRB was performed by staining cells with 0.1% SRB after fixation with 10% TCA and reading wells at 560 nm.Viability and proliferation of PBMC (T cells) was quantified by Alamar Blue reduction for the SAg and BT systems. For PBMC viability (referred to as PBMC Cytotoxicity within the assay endpoint names), cells were plated (75,000/well in a 96-well plate) and then chemical samples added for 1 h before addition of activators, SEB and TSST-1 (20 ng/mL final concentration each). Cells were incubated for 90 h. Then, Alamar Blue (20 uL/well) (Invitrogen, Cat DAL1100) was added for 6 h, and the plates were read with a fluorescence microplate reader at 546/580 nm (excitation/emission). For PBMC proliferation, cells were plated and activated as above but incubated for only 16 h prior to addition of Alamar Blue. Plates were read after 6 h.
Regarding `CC1(C)NC(=O)N(c2ccc([N+](=O)[O-])c(C(F)(F)F)c2)C1=O`, the result was inactive.
As for `CCCCCCCCOC(=O)c1cc(O)c(O)c(O)c1`, the AC50 is 24.9 µM (active).
As for `Cc1occc1C(=O)Nc1ccc(C(=O)N2CCC(F)(F)/C(=C\C(=O)N3CCC(N4CCCCC4)CC3)c3ccccc32)cc1`, the result was inactive.
`NCc1cccc(C2CCN(C(=O)c3ccc(C#Cc4ccccc4F)o3)CC2)c1`: the AC50 was 7.07 µM (active).
Regarding `CC(C)(O)c1ccc(CNC(=O)c2cccnc2Oc2ccc3nonc3c2)cc1`, the result was inactive.
The same measure, in the same setting: with `CCCCCCCCCC(=O)O` the entry was “inactive”.
For `Clc1ccccc1C(c1ccccc1)(c1ccccc1)n1ccnc1`, the AC50 is 5.41 µM (active).
On the same count and under the same terms, as for `CCOC(=O)O[C@H](C)OC(=O)c1ccc2c(c1)cc(C(=O)NC1CCN(C(C)C)CC1)n2Cc1cc(-c2ccc(Cl)s2)on1`, the figure is 9.95 µM (active).
On to `CC1=CC(=O)/C(=C(/C)O)C(=O)O1`, for which the outcome was inactive.
Still for that read-out and setting: with `Cc1cc2c(cc1C(F)(F)F)N(C(=O)Nc1ccc(Oc3cccnc3C)nc1)CC2` the entry was “inactive”; with `O=CCCCC=O`, “inactive”; with `CCCCCc1ccc(N)cc1`, “inactive”.
The same measure, in the same setting: with `CCCC(=O)OCCC(C)C` the entry was “inactive”; with `CCCOC(=O)c1cc(O)c(O)c(O)c1`, “inactive”.
On the same count and under the same terms, as for `CCCCOC(=O)c1ccc(O)cc1`, the entry is “inactive”; as for `CO[C@H]1/C=C/O[C@@]2(C)Oc3c(C)c(O)c4c(O)c(c(/C=N/N5CCN(C)CC5)c(O)c4c3C2=O)NC(=O)/C(C)=C\C=C\[C@H](C)[C@H](O)[C@@H](C)[C@@H](O)[C@@H](C)[C@H](OC(C)=O)[C@@H]1C`, “inactive”.
Regarding `O=C=NCCCCCCN=C=O`, the outcome was inactive.
On to `CC(C)(C)c1cc(/C=C2\SC(N)=NC2=O)cc(C(C)(C)C)c1O`, for which the outcome was inactive.
Take `c1ccc(C[n+]2cccc3ccccc32)cc1`: the outcome was inactive.
For the compound `CN(C)C(=O)C1(N2CCCCC2)CCN(CC[C@@]2(c3ccc(Cl)c(Cl)c3)CN(C(=O)c3ccccc3)CCO2)CC1`, the concentration at half-maximal activity (AC50) is 17.3 µM (active).
Same read-out and setting: as for `CN(C[C@@H](CC[N+]12CCC(C3CCCCC3)(CC1)CC2)c1ccc(Cl)c(Cl)c1)C(=O)c1cc(C(F)(F)F)cc(C(F)(F)F)c1`, the figure is 11.9 µM (active).
On to `CC[C@H](NC(=O)c1cc(F)ccc1NS(=O)(=O)c1cccc2cccnc12)c1ccccc1`, for which the result was inactive.
Still for that read-out and setting: as for `CCCCCCCCOc1ccc(C(=O)c2ccccc2)c(O)c1`, the entry is “inactive”; as for `OC12N=C(c3ccccc3)SC1Cc1cc(Cl)ccc12` (stereo not given), “inactive”.
Same read-out and setting: with `O=C1c2ccccc2C(=O)N1CCc1noc(-c2ccc(CN3CCCCCC3)s2)n1` the entry was “inactive”.
As for `NC(=O)c1nc(-c2cccc(-c3cc(F)ccc3OCC(F)(F)C(F)(F)F)c2)n[nH]1`, the AC50 is 27.5 µM (active).
The same measure, in the same setting: with `CC/C(=C(/CC)c1ccc(O)cc1)c1ccc(O)cc1` the figure was 14.3 µM (active).
In the case of `O=C(OCCCCCCOC(=O)c1ccccc1)c1ccccc1`, the result was inactive.
Still for that read-out and setting: as for `CCO[Si](CCCNC(N)=O)(OCC)OCC`, the entry is “inactive”; as for `Clc1cc(Cl)c2c(c1)N=C1CCCCCN1C2`, “inactive”.
In the case of `O=C(O)Cn1c(=O)n(Cc2ccc(Br)cc2F)c(=O)c2ccc(Cl)cc21`, the AC50 was 11.5 µM (active).
Regarding `COc1cccc([C@H](O)C2CCN(CCc3ccc(F)cc3)CC2)c1OC`, the result was inactive.
For the compound `CCCCCCCCCCCC[N+](C)(C)C`, the AC50 is 15 µM (active).
Consider `O=c1ccc2ccccc2o1`, for which the outcome was inactive.
Still for that read-out and setting: as for `CN1C(=O)CC[C@H]1c1cccnc1`, the entry is “inactive”; as for `CC(=O)N1CCN(c2ccc(OC[C@H]3CO[C@](Cn4ccnc4)(c4ccc(Cl)cc4Cl)O3)cc2)CC1`, “inactive”; as for `O=C1O[C@H]([C@@H](O)CO)C(O)=C1O`, “inactive”.
On to `O=c1c(-c2ccc(O)cc2)coc2cc(O)cc(O)c12`, for which the half-maximal activity concentration (AC50) is 9.33 µM (active).
The same measure, in the same setting: with `CC(C)(C)c1csc(-c2cc3cc(OCc4ccccc4CC(=O)O)ccc3o2)n1` the figure was 6.81 µM (active).
Turning to `Cc1cccc2ccccc12`, the outcome was inactive.
